# Values joined by “and” are separate entries in the source; they are usually repeats but may differ in a detail not shown here. Equal entries are not always repeated. Hit rate of the full screen: of about 300,000 compounds, about 310 (0.1%) were called active. Rule as the data show it: active = fluorescence inhibition mostly above about 23% (no sharp cut-off); inactive = mostly below about 17%. This excerpt belongs to a sample that is enriched for actives.
# Test: hypoxia reporter signal reduction in M. tuberculosis – fluorescence, absorbance growth readout, primary screen (AID 1159583)
# Settings: M. tuberculosis hypoxia-regulated fluorescent reporter, stronger effect = higher value, concentration not given here; growth inhibition: measured here: M. tuberculosis growth (absorbance)
SMILES,fluorescence inhibition,growth inhibition
O=C(NN=Cc1ccccn1)c1cc(-c2ccccc2Cl)n[nH]1,10.9% (inactive),11.2%
C[C@@]12CCC=CC1C(c1ccc(C(F)(F)F)cc1)N(Cc1ccccc1)C2=O (stereo partly drawn),11.1% (inactive),10.9%
Cc1ccccc1CN1C(Cc2ccccc2)COCCS1(=O)=O (stereo not drawn),6.62% (inactive),4.01%
O=C(C1=CC(c2csc3ccccc23)CC(OCc2ccc(CO)cc2)O1)N1CCCCCCC1 (stereo not drawn),5.62% (inactive),15.1%
Cc1ccc(C=NNC(=O)CCCOc2ccc(Cl)cc2Cl)cc1[N+](=O)[O-],1.7% (inactive),5.81%
Cc1ccsc1/C=C1\SC(N2CCOCC2)=NC1=O,59.8% (active),35.7%
C=CCn1c(SCC(=O)NC(=O)Cc2ccccc2)nc2ccccc2c1=O,23.4% (active),56.9%
CC(=NNC(=O)c1ccn(C)n1)c1cccc(NC(=O)c2ccncc2)c1,-2.04% (inactive),6.06%
Cc1ccccc1CN1C(=O)C(C)SC1=NN=Cc1ccco1 (stereo not drawn),7.25% (inactive),1.63%
COc1ccc(CNC(=O)C2CC=CC3CCN(C4CC4)C(=O)C32)cc1 (stereo not drawn),19.3% (inactive),20.6%
CCOc1ccc(-c2nnc3ccc(SC)nn23)cc1,4.55% (inactive),1.4%
CC(C)(C)OC(=O)NC(Cc1ccccc1)C(=O)NC(CO)C(O)C1CC1C(=O)NC1CC1 (stereo not drawn),14.6% (inactive),4.91%
COc1ccc(C=NNC(=O)c2ccccc2OC)cc1COc1ccccc1[N+](=O)[O-],1.62% (inactive),-1.45%
CCOc1c2ccc(C(=O)NC(C)C3CCCCC3)cc2nn1CCOC (stereo not drawn),1.7% (inactive),7.24%
O=C(NN=Cc1ccncc1)c1cc2c(ccc3ccccc32)o1,-1.63% (inactive),10.4%
Cc1cc(C(=O)NN=Cc2ccc3ccccc3c2)n[nH]1,7.06% (inactive),-3.88%
CN1CCN(C(=O)C2=CC(c3ccccc3)CC(OCc3ccc(CO)cc3)O2)CC1 (stereo not drawn),10.4% (inactive) and -0.342% (inactive),12.8% and -5.24%
COc1ccc(-c2nn(-c3ccccc3)cc2C=NNC(=O)c2cccc(S(=O)(=O)Nc3ccccc3OC)c2)cc1,12.6% (inactive),0.139%
C[C@@]12C(=O)N(Cc3ccco3)CC(=O)N1C1c3cc(Cl)ccc3OCC1C2c1ccccc1 (stereo partly drawn),-6.06% (inactive),1.32%
CN1CCSC1=CC=C1C(=O)N(C)C(=S)N1C,41.3% (active),10.5%
O=C(NN=Cc1ccc2nccnc2c1)c1ccc(Br)cc1,-2.27% (inactive),-1.22%
CC(C)(C)NS(=O)(=O)c1ccc(NC(=O)NC2CCCCC2)cc1,3.29% (inactive),2.76%
CC(=NNC(=S)NC1CCCCC1)c1ccc(OC(F)F)cc1OC(F)F,2.47% (inactive),1.1%
COCCCNC(=S)NN=Cc1ccc(N(C)C)cc1,11.6% (inactive),2.41%
O=C(CC(=O)NC1CCCCC1)NN=Cc1ccccc1Cl,2.92% (inactive),1.5%
CCC(=NNC(=O)CSCc1ccccc1Br)c1ccc2c(c1)OCCO2,0.753% (inactive),1.89%
COC(=O)c1ccc2[nH]c(C(C)O)c(C(C)O)c2c1 (stereo not drawn),-12.5% (inactive),0.422%

SMILES,fluorescence inhibition,growth inhibition
COc1ccc(-c2sc3ccccc3c2C=Cc2ccc(OC)c(OC)c2)cc1,17.3% (inactive),10%
CCOC(=O)C1=C(C)CC(=NNC(=O)c2ccccc2O)CC1,19.7% (inactive),25.6%
CC(=NNC(=O)c1cc(-c2cccnc2)nc2ccccc12)c1ccc(O)cc1O,2.22% (inactive),2.87%
Cc1cc(C)cc(NC(=O)NC2CCCCCCC2)c1,95.8%,–
COC(=O)C1=C(C)N(Cc2ccccc2)C(=NCc2ccco2)NC1c1cccc(F)c1 (stereo not drawn),-3.36% (inactive),4.01%
CCCCNC(=O)CN1C(=O)NC(Cc2ccccc2)(Cc2ccccc2)C1=O,3.73% (inactive),16.6%
CCN(CC)S(=O)(=O)c1ccc(NN=Cc2ccc(OC)c(OC)c2OC)nc1,6.7% (inactive),6.24%
COc1ccc2ccccc2c1C=NNC(=O)c1cccc(Br)c1,6.25% (inactive),6.52%
CCOC(=O)C1=C(N)n2c(sc(=Cc3ccncc3)c2=O)=C(C(=O)OCC)C1c1ccncc1 (stereo not drawn),-2.3% (inactive),-3.45%
Cc1cccc(C(=O)NN=C2SCC(=O)N2Cc2ccccc2)c1,-0.985% (inactive),-2.16%
COc1ccc(Cl)cc1NC(=O)CC(C)=NNC(=O)COc1ccc(C)cc1,13.3% (inactive),3.14%
Cc1ccc(F)c(C2C3C=CCC[C@@]3(C)C(=O)N2Cc2ccccc2)c1 (stereo partly drawn),0.237% (inactive),4.91%
Cc1cc(C=NNC(N)=S)c(C)n1-c1ccc(Cl)cc1,79.4%,–
CCc1ccc(/C=C2\SC(N3CCOCC3)=NC2=O)cc1,-2.06% (inactive),6.4%
COc1cccc(CNC(=O)CN2C(=O)NC(Cc3ccccc3)(c3ccccc3)C2=O)c1 (stereo not drawn),26.4% (active),52.7%
NC(=NOC(=O)c1ccc2c(c1)OCO2)c1ccc([N+](=O)[O-])cc1,3.03% (inactive),4.61%
Cc1ccc(C=NNC(=O)CSc2nc3ccccc3n2C)s1,13.6% (inactive),0.932%
COC(=O)CSc1nc2ccccc2c(=O)n1Cc1ccccc1,5.85% (inactive),20.4%
CC1CN=C(Nc2ccccc2)N1CCCC1CCCCC1 (stereo not drawn),7.1% (inactive),4.93%
Cc1cc(SCC(=O)NN=Cc2ccccc2C(=O)O)c(C)cc1Br,0.764% (inactive),-1.84%
COc1cccc(C=NNc2ncnc3c2ncn3Cc2ccccc2)c1O,7.12% (inactive),2.3%
CCN1C(=O)C(CC(=O)Nc2ccccc2)SC1=Nc1ccccn1 (stereo not drawn),0.176% (inactive),4.92%
COc1ccc(C2C=CCN(S(C)(=O)=O)C(C)C(=O)N2Cc2ccc(F)cc2)cc1 (stereo not drawn),18% (inactive),13.9%
CSc1nsc(NN=Cc2ccccc2)c1C#N,1.35% (inactive),9.85%
Cc1sc2nc(C)n(N=Cc3ccc(O)cc3)c(=O)c2c1C,8.51% (inactive),1.4%
CC(=NNC(=O)c1c(C)nc2ccccn12)c1ccc(C(C)(C)C)cc1,-2.47% (inactive),18.1%
COc1ccc(C2CC(=O)C=C(c3ccc(OC(F)(F)F)cc3)C2)cc1OC (stereo not drawn),-7.53% (inactive),0.871%

SMILES,fluorescence inhibition,growth inhibition
CCN(CC)CCOc1ccc2c(c1)C(=NNC(=O)c1ccccn1)c1cc(OCCN(CC)CC)ccc1-2,46.2% (active),20.2%
CCC(=NNC(C)=O)c1ccc(OC(F)F)cc1,18.5% (inactive),-1.52%
C=C1CCN(C(C(=O)NCc2ccc(OC)cc2)C(C)C)S(=O)(=O)c2ccccc21 (stereo not drawn),1.86% (inactive),4.01%
COc1ccccc1C=NNC(=O)CCn1cnc2ccccc21,4.69% (inactive),-0.174%
CCOC(=O)NN=CC=Cc1ccco1,5.07% (inactive),6.05%
CC#CCN1c2ccccc2[C@]23CC(C(=O)OC)N(C(C)=O)C2=NC(C(=O)OC)=C(C(=O)OC)C13 (stereo partly drawn),21.5% (inactive),5.39%
C=C1CC(C(=O)NN=Cc2ccc(O)cc2)C1,2.24% (inactive),7.43%
CN(C)c1ccc(C=NNC(=O)c2nonc2N)cc1[N+](=O)[O-],2.61% (inactive),-5.42%
CCCN(CCC)Cc1c(C(=O)NN=Cc2c[nH]c3ccccc23)nnn1-c1nonc1N,-3.6% (inactive),2.65%
CCc1ccc(S(=O)(=O)NN=Cc2ccc3c(c2)OCO3)cc1,1.76% (inactive),-2.08%
N#CC(=NNc1cccc(F)c1)C(=O)C1CC1,0.893% (inactive),-0.741%
O=C(NN=Cc1cccc([N+](=O)[O-])c1)c1ccc(CN2CCOCC2)cc1,4.86% (inactive),16.6%
CC(=NNC(=O)c1csc(C)c1C)c1ccco1,12.3% (inactive),18.1%
CC(C)c1ccc(C=NNC(=O)c2cc(-c3cccc([N+](=O)[O-])c3)n[nH]2)cc1,16.3% (inactive),1.5%
COCCCN1C(=O)C(=O)C(=C(O)c2ccc(C)cc2)C1c1ccccc1 (stereo not drawn),-3.99% (inactive),-0.925%
Cc1ccc(C=NN(C)S(=O)(=O)c2ccc(C)cc2)cc1,-1.94% (inactive),-2.51%
O=C(Cc1cc(=O)[nH][nH]1)NN=Cc1ccccc1Cl,-6.7% (inactive),3.17%
Cc1c(C=NNC(=O)c2ccc(F)cc2)cnn1C,2.95% (inactive),1.5%
Nc1nonc1C(=O)NN=Cc1ccc([N+](=O)[O-])o1,52.4% (active),31.3%
C=CCNC(=S)N=c1sccn1C,6.54% (inactive),-7.89%
CC(C)(C)OC(=O)CC1CC=CCC(CC(=O)NC(CO)Cc2ccccc2)C(=O)NC(C(C)(C)C)COC1=O (stereo not drawn),0.171% (inactive) and 3.19% (inactive),4.91% and 7.16%
O=C1CCCC1=c1sc(=Cc2cccnc2)c(=O)n1-c1ccccc1,9.8% (inactive),5.53%
CC(=NNC(=O)c1ccc(CSc2nncn2C)cc1)c1ccc(Cl)cc1,-0.114% (inactive),4.72%
O=C(CCCCCCCCC(=O)NN=Cc1ccco1)NN=Cc1ccco1,-1.23% (inactive),5.53%
COc1ccc(C=NN=C(N)c2nonc2N)cc1,10.3% (inactive),6.79%
CCCCCC=CC1=CC(=O)CC(c2ccc(Cl)cc2)C1 (stereo not drawn),-0.281% (inactive),11.6%

# Reference: PubChem BioAssay AID1159583 (ICCB-Longwood Screening Facility, Harvard Medical School, 2016)
